Source: PubChem
KB-V1 MDR tox = kills drug-selected multidrug resistant KB-V1 cells; KB-V1 MDR cells viability, CellTiter-Glo, 72 h; Potency, µM (highest dose often 46.1 µM), actives largely listed as cytotoxic; hit rate 3.4% among 400,000; also: nearly all actives have a fitted effect of over 60% in size
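qHTS viability screen in drug-selected KB-V1 MDR cells: 72 h compound treatment at 37 degrees C, ATP luminescence end point.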
DT40 TDP1 CPT = growth inhibition of DT40 Tdp1-/-;hTDP1 cells with camptothecin (screen for TDP1 inhibitors) | hit rate 12% among 420,000 | Potency, µM (top dose mostly 46.2 µM), inactives show at the top dose activity change, negative = growth inhibition, usual class: inhibitors | chicken DT40 Tdp1-/-;hTDP1 cells + 20 nM CPT, ATP luminescence, 48 h; also: nearly all actives have a fitted effect of over 55% in size
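Chicken DT40 Tdp1-/- cells complemented with human TDP1, 400 cells/well, exposed to compounds plus 20 nM camptothecin for at least 48 h at 37 C; viability read as ATP content by CellTiter-Glo luminescence.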
HT1080NT lethal = kills 2HG-producing HT-1080-NT fibrosarcoma cells | HT-1080-NT fibrosarcoma viability, CellTiter-Glo ATP luminescence, 48 h | hit rate 1.6% among 360,000 | Potency, µM (doses to about 46.1 µM), for inactives: at the highest dose activity, negative = less viability, actives largely listed as cytotoxic;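 also: NT is the 2HG producing partner of a matched IDH1 knockdown line; 0% = DMSO-treated cells and -100% = media-only wells without cells; nearly all actives have a fitted effect of over 55% in size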
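750 cells/well, RPMI + 5% FBS; 2 h settle, compound pin-transfer, 48 h at 37 degrees C. CellTiter-Glo 10 min RT, luminescence. Normalized to DMSO and media-only wells.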
KB-3-1 cytotox = KB-3-1 parental cell cytotoxicity; AID 1347075; Potency, µM (series often up to 46.1 µM), hits mostly cytotoxic; hit rate 1.4% among 400,000; KB-3-1 viability, CellTiter-Glo ATP luminescence, 72 h; also: nearly all actives have a fitted effect of over 60% in size
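Parental KB-3-1 adenocarcinoma cells in phenol-red-free DMEM with 10% FBS were pin-treated with compounds at several concentrations, incubated 72 h at 37 °C, and viability read by CellTiter-Glo luminescence; concentration-effect curves were fitted after normalization.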
HT1080 IDH1KD tx = toxicity to HT-1080 IDH1 knockdown cells (counter line); HT-1080 IDH1 knockdown viability, ATP luminescence, 48 h; Potency, µM (series often up to 46.1 µM), for the others: top-dose activity, negative = toxicity, usual class: cytotoxic; hit rate 2% among 360,000; AID 686971;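 also: 0% = DMSO wells and -100% = cell-free medium wells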
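Using the IDH1-knockdown HT-1080 line run in the same batch and compound series as the NT line, viability after 48 h at 37 °C was determined by CellTiter-Glo luminescence and expressed as % activity.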
TDP1 cell noCPT = qHTS for Inhibitors of human tyrosyl-DNA phosphodiesterase 1 (TDP1): qHTS in cells in absence of CPT; Potency, µM (top dose mostly 46.2 µM), without a hit: at the highest dose activity change, negative = growth inhibition, actives largely listed as inhibitors; DT40 Tdp1-/- hTDP1 cells, no CPT, ATP luminescence, 48 h; hit rate 15% among 420,000; AID 686978, 2013; also: nearly all actives have a fitted effect of over 55% in size
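Chicken DT40 Tdp1-/- cells stably complemented with human TDP1 were seeded at 400 cells/well with DMSO in place of 20 nM camptothecin. After compound pinning, cells grew at least 48 hr at 37 °C; viability read by CellTiter-Glo luminescence.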
* = called active by the depositor; i = inactive; ? = inconclusive; . = no result given; [ ] = another dose, or the depositor's remark. An excerpt weighted towards active compounds, which were near 19% of everything screened. Calls follow the shape of the dose curve; as a rule, active = well fitted curve in the direction sought with a large enough effect; inconclusive = small, poorly fitted or top-dose-only effect, or another doubt; inactive = no such curve, though single readings can be large; an effect the other way counts as inactive or inconclusive. Unless noted, % is scaled to controls: 0 for no effect and ±100 for the full control effect; potency is read from the fitted curve at half-maximal effect.

SMILES	KB-V1 MDR tox	DT40 TDP1 CPT	HT1080NT lethal	KB-3-1 cytotox	HT1080 IDH1KD tx	TDP1 cell noCPT
Cc1cc(Br)c2nc(-c3ccccc3)c(Cc3cccc(Cl)c3)n2c1	i	?	8%	i	3%	?
Cc1ccc(S(=O)(=O)N2CCN(C(=O)c3cc(S(=O)(=O)N4CCOCC4)c(Cl)cc3Cl)CC2)cc1	i	?	-1%	i	0%	?
CCOc1ccc(CNC(=O)c2ccc3nc(CC)c(CC)nc3c2)cc1	i	16µM*	.	i	.	18µM*
CCCCOC(=O)CSc1nc2c(c(=O)[nH]c(=O)n2C)n1C/C=C(\C)Cl	i	?	10%	i	14%	16µM*
NC(=O)c1cc2ccc(O)cc2oc1=NCc1ccccc1	i	18µM*	-1%[9.24 µM]	i	?	?
COc1cc(C(CCN2CCCCC2)c2c(OC)cc(OC)c3c(-c4ccccc4)cc(=O)oc23)cc(OC)c1OC (stereo unspecified)	?	18µM*	-14%	?	-21%	?
Cc1ccc(CC2C(=O)N(c3cc(C)ccc3C)C(=O)C2C)cc1 (stereo unspecified)	i	-25%	-10%	i	-10%	-21%
Cc1cc(C(=O)N/N=C/c2cccnc2)c2ccccc2n1	i	?	?	?	?	?
COC(=O)[C@@]12C[C@@H](CC(=O)NCc3ccc(OC)c(OC)c3)C(=O)N(Cc3cccc4ccccc34)C1=CCC(C)(C)C2	21µM*	?	?	i	-28%	?
O=C(c1cc(N2CCOCC2)c(F)cc1[N+](=O)[O-])N1CCOCC1	i	5%	-1%	i	-5%	-5%
CC(C)CC1C(=O)N(Cc2cn(CC3CCCCC3)nn2)CCS(=O)(=O)N1Cc1ccc(-c2ccncc2)cc1 (stereo unspecified)	i	?	-17%	i	0%	15µM*
COc1ccc(OC)c(-c2oc3ccccc3c(=O)c2O)c1	i	-21%	?	i	?	?
COc1cc(OC)cc(C2=Cc3ccccc3C(CC(C)=O)N2c2ccc(C#CC3(O)CCCCC3)cc2)c1 (stereo unspecified)	?	?	-29%	?	-23%	?
CC(C)C1C(=O)N(Cc2cn(CCC3OCCCO3)nn2)CCS(=O)(=O)N1Cc1ccc(-c2ccncc2)cc1 (stereo unspecified)	i	?	-2%	16µM*	-6%	?
Cc1ccc(-c2nc3nc(C)cc(N4CCN(c5cccc(C)c5C)CC4)n3n2)cc1	i	28%	.	i	.	-4%
CC1CCCCC1Nc1ncnc2sccc12 (stereo unspecified)	i	18µM*	-5%	i	-5%	?
CCCn1c(NC(=O)c2cccc(S(=O)(=O)N3CCCC3)c2)nc2ccccc21	16µM*	23µM*	?	16µM*	?	13µM*
CCOc1ccc(OCC)c(NC(=O)C2CCCN2S(=O)(=O)c2cccc3cccnc23)c1 (stereo unspecified)	i	15µM*	-21%	?	-4%	18µM*
O=C(CN1CCCCC1)Nc1ccc(NC(=O)c2ccccc2Cl)cc1Cl	4.6µM*	-18%	-1%	23µM*	-1%	?
COc1ccc(-n2c(C)cc(C(=O)CN3C(=O)NC4(CCCc5sccc54)C3=O)c2C)cc1 (stereo unspecified)	i	16µM*	-19%	i	-21%	21µM*
CC(C)=CCC1=C(O)[C@](O)(CC=C(C)C)C(=O)C(C(=O)CC(C)C)=C1O	.	-36%[9.04 µM]	.	.	.	-27%[9.04 µM]
CCCn1c(NC(=O)C2CCN(S(=O)(=O)c3cccs3)CC2)nc2ccccc21	?	15µM*	?	23µM*	?	16µM*
COc1ccc(CC(=O)Nc2cccc3ccccc23)cc1OC	i	?	0%	i	-8%	?
CC(C)C[C@H](NC(=O)OC(C)(C)C)c1nnc(SCc2ccccc2)o1	?	?	-8%	i	-22%	23µM*
